“And” between values parts separate entries of the source, which are not always exact repeats. Equal entries are not always repeated. Inconclusive results are not listed. A call without a number means that no potency is given here. The source holds several records for some structures; these can differ, active in one and inactive in another. The source made the active and inactive calls. Unless noted, the call rests on the fitted dose curve; in most records, active means well fitted curve in the direction sought with a large enough effect in the repeat runs; inconclusive means weak or mixed curves; inactive means no such curve, though single readings can be large; an effect the other way counts as inactive or inconclusive.
Key:
[1] = qHTS assay to identify small molecule antagonists of the estrogen receptor alpha (ER-alpha) signaling pathway using the BG1 cell line in the presence of 0.1 nM 17-beta-estradiol - cell viability counter screen (AID 1259241); further: nearly all actives have a fitted effect of over 40% in size
Method in brief: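 The cell line endogenously expresses full-length ER-alpha and carries four EREs driving luciferase. Cells are cultured 5 days hormone-free, treated 22 hr with compounds and 0.1 nM estradiol, then viability is read by fluorescence.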

[2] = qHTS assay to identify small molecule antagonists of the androgen receptor (AR) signaling pathway using the MDA cell line in the presence of 0.5 nM R1881 - cell viability counter screen (AID 1259242); further: nearly all actives have a fitted effect of over 45% in size
Method in brief: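 qHTS format. MDA-kb2 (MMTV-luc, AR/GR responsive) + cpd + 0.5 nM R1881 final, 16 hr 37C/0% CO2 → CellTiter-Fluor 30 min → fluorescence intensity.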

[3] = target: Estrogen receptor (Homo sapiens) (UniProt P03372); assay: qHTS assay to identify small molecule antagonists of the estrogen receptor alpha (ER-alpha) signaling pathway using the BG1 cell line in the presence of 0.1 nM 17-beta-estradiol (AID 1259244); further: nearly all actives have a fitted effect of over 50% in size; further: potency means the concentration at half of the fitted maximal effect
Chain of Estrogen receptor (Homo sapiens) (P03372 whole entry, looked up): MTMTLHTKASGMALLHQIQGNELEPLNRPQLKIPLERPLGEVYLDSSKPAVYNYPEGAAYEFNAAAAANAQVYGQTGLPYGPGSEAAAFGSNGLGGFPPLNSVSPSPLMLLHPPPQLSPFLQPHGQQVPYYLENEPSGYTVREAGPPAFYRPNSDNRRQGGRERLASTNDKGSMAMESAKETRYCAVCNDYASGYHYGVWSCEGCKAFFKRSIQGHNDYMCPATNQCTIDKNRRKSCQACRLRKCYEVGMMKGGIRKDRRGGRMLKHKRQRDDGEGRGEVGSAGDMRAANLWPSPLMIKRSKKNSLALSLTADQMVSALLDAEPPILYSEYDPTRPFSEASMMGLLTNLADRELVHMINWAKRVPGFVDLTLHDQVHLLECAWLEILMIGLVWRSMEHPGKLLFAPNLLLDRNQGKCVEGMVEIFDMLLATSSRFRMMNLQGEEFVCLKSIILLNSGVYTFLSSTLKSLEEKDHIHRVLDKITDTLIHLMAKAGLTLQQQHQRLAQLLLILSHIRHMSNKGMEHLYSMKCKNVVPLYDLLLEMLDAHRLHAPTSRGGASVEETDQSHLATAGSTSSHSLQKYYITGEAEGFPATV
Method in brief: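 Reporter is a stably transfected luciferase under four estrogen responsive elements in VM7Luc4E2 cells expressing native full-length ER-alpha; inhibition of 0.1 nM (final) 17beta-estradiol-driven signal over 22 h is read by luminescence.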

[4] = qHTS assay to identify small molecule phospholipidosis (PLD) inducers (AID 1259344; active means well fitted curve in the direction sought with a large enough effect; an effect the other way counts as inactive or inconclusive; further: potency means the concentration at half of the fitted maximal effect)
Method in brief: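 Accumulated phospholipid, stained red by LipidTOX during 24 h compound treatment of HepG2 cells at 37 C, is quantified from images as pit number and intensity, normalised per cell using Hoechst-stained nuclei.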

[5] = qHTS assay to identify small molecule HDAC inhibitors (AID 1259364); further: potency means the concentration at half of the fitted maximal effect;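 further: wild-type HCT-116 cells with endogenous class I/II HDAC activity; nearly all actives have a fitted effect of over 45% in size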
Method in brief: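 Quantitative high-throughput format: overnight-seeded HCT-116 cells got compounds for 2 hr at 37C; HDAC-Glo I/II reagent added, 30 min RT, luminescence measured.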

[6] = qHTS assay to identify small molecule HDAC inhibitors - cell viability counter screen (AID 1259365); further: series mostly up to about 92 µM; nearly all actives have a fitted effect of over 50% in size
Method in brief: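 Viability readout: CellTiter-Glo luminescence. Wild-type HCT-116 cells, 2hr compound treatment following overnight attachment at 37 C.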

[7] = qHTS assay to identify small molecule agonists of the sonic hedgehog signaling (Shh) pathway - cell viability counter screen (AID 1259366); further: nearly all actives have a fitted effect of over 50% in size; further: potency means the concentration at half of the fitted maximal effect
Method in brief: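 Viability measured fluorometrically (CellTiter-Fluor, 1hr, 37C) in 3T3 Gli1-Luc reporter cells after 23hr compound exposure within a 24hr incubation at 37C/5% CO2.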

[8] = qHTS assay to identify small molecule antagonists of the sonic hedgehog signaling (Shh) pathway - cell viability counter screen (AID 1259367); further: nearly all actives have a fitted effect of over 55% in size; further: potency means the concentration at half of the fitted maximal effect
Method in brief: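 CellTiter-Fluor signal in conditioned medium-stimulated 3T3 Gli1-Luc cells, 23 hr compound exposure, 37C.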

[9] = qHTS assay to identify small molecule agonists of the sonic hedgehog signaling (Shh) pathway (AID 1259368; calls by dose curve;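 further: NIH/3T3-derived 3T3Gli1-Luc cells carrying a stable Gli1-driven firefly luciferase reporter; series mostly up to about 92 µM; nearly all actives have a fitted effect of over 15% in size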)
Method in brief: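 Quantitative high-throughput format using a Gli1-driven firefly luciferase reporter line derived from NIH/3T3 cells. After a 24 hr compound treatment at 37 C and 5% CO2, luminescence reported Gli1 response element activity.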

[10] = qHTS assay to identify small molecule antagonists of the sonic hedgehog signaling (Shh) pathway (AID 1259369; calls by dose curve; further: nearly all actives have a fitted effect of over 45% in size; further: potency means the concentration at half of the fitted maximal effect)
Method in brief: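 Stable Gli1-Luc reporter NIH/3T3 clone; quantitative HTS in stimulated mode with conditioned medium. Luminescence measured after 24hr compound treatment at 37 C.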

Row | SMILES | Potency [1] | Potency [2] | Potency [3] | Potency [4] | Potency [5] | outcome [6] | Potency [7] | Potency [8] | outcome [9] | Potency [10]
1 | C#C[C@]1(O)CC[C@H]2[C@@H]3CCC4=CC(=O)CC[C@@H]4[C@H]3CC[C@@]21CC | inactive | inactive | inactive | inactive | inactive | inactive | inactive | inactive | inactive | 17.2 µM (active) and 13.7 µM (active)
2 | Oc1cccc(O)c1 | inactive | inactive | inactive | inactive | inactive | inactive | inactive | inactive | inactive | inactive
3 | CC(C)Cc1ccc(C(C)C(=O)O)cc1 (configuration not stated) | inactive | inactive | inactive | inactive | inactive | inactive | inactive | inactive | inactive | inactive
4 | C1CNCCN1 | inactive | inactive | inactive | inactive | inactive | inactive | inactive | inactive | inactive | 5.61 µM (active) and inactive
5 | COc1cc(C=O)ccc1O | inactive | inactive | inactive | inactive | inactive | inactive | inactive | inactive | inactive | inactive
6 | COC(=O)c1ccc(O)cc1 | inactive | inactive | inactive | inactive | inactive | inactive | inactive | inactive | inactive | inactive
7 | N[C@@H](Cc1c[nH]c2ccc(O)cc12)C(=O)O | inactive | inactive | inactive | inactive | inactive | inactive | inactive | inactive | inactive | inactive
8 | Cc1ccc(O)c(-n2nc3ccccc3n2)c1 | inactive | inactive | inactive | inactive | 1.08 µM (active) and 2.17 µM (active) and 1.5 µM (active) | inactive | 60.6 µM (active) and inactive | inactive | inactive | 60.6 µM (active) and inactive
9 | OC[C@@H](O)[C@@H](O)[C@H](O)[C@H](O)CO | inactive | inactive | inactive | inactive | inactive | inactive | inactive | inactive | inactive | inactive
10 | CCN1CCCC1=O | inactive | inactive | inactive | inactive | inactive | inactive | inactive | inactive | inactive | inactive
11 | NC(=O)OCC(COC(N)=O)c1ccccc1 | inactive | inactive | inactive | inactive | inactive | inactive | inactive |  | inactive | inactive
12 | COc1ccc(C(=O)c2ccccc2)c(O)c1 | inactive | inactive | inactive | inactive | inactive | inactive | inactive | inactive | inactive | inactive
13 | CCCCCCCCOc1ccc(C(=O)c2ccccc2)c(O)c1 | inactive | inactive | inactive | inactive | inactive | inactive | inactive | inactive | inactive | inactive
14 | NC(N)=NC(N)=NCCc1ccccc1 | inactive | inactive | 7.65 µM (active) and 5.45 µM (active) and 7.5 µM (active) | inactive | inactive | inactive | inactive | inactive | inactive | inactive
15 | CC(C)(C)NCC(O)c1ccc(O)c(CO)c1 (configuration not stated) | inactive | inactive | inactive | inactive | inactive | inactive | inactive | inactive | inactive | inactive
16 | COc1cc2c(c(OC)c1OC)-c1ccc(OC)c(=O)cc1[C@@H](NC(C)=O)CC2 | inactive | inactive | 27 µM (active) | 0.708 µM (active) | inactive | inactive | inactive | inactive and 48.6 nM (active) and 376 nM (active) | inactive | 1.7 nM (active) and 2.4 nM (active)
17 | C[C@]12C=CC(=O)C=C1CC[C@@H]1[C@@H]2C(=O)C[C@@]2(C)[C@H]1CC[C@]2(O)C(=O)CO | inactive | inactive | inactive | inactive | inactive | inactive | inactive |  | inactive | inactive
18 | CCCCCCCCCCCCCCCCCC(=O)OCC(O)CO (configuration not stated) | inactive | inactive | inactive | inactive | inactive | inactive | inactive | inactive | inactive | inactive
19 | OCCCc1ccccc1 | inactive | inactive | inactive | inactive | inactive | inactive | inactive | inactive | inactive | inactive
20 | c1ccc2[nH]c(-c3cscn3)nc2c1 | inactive | inactive | inactive | inactive | 9.75 µM (active) and 486 nM (active) and 1.19 µM (active) | inactive | inactive |  | inactive | inactive
21 | C/C=C/c1ccc(O)c(OC)c1 | inactive | inactive | inactive | inactive | inactive | inactive | inactive | inactive | inactive | inactive

Row | SMILES | Potency [1] | Potency [2] | Potency [3] | Potency [4] | Potency [5] | outcome [6] | Potency [7] | Potency [8] | outcome [9] | Potency [10]
22 | CN/C(=C\[N+](=O)[O-])NCCSCc1ccc(CN(C)C)o1 | inactive | inactive | inactive | inactive | inactive | inactive | inactive | inactive | inactive | inactive
23 | CC1(C)O[C@@H]2[C@@H](CO[C@@]3(COS(N)(=O)=O)OC(C)(C)O[C@@H]23)O1 | inactive | inactive | inactive | inactive | inactive | inactive | inactive | inactive | inactive | inactive
24 | Cc1c(N(C)C)c(=O)n(-c2ccccc2)n1C | inactive | inactive | inactive | inactive | inactive | inactive | inactive |  | inactive | inactive
25 | CC(=O)c1ccc(S(=O)(=O)NC(=O)NC2CCCCC2)cc1 | inactive | inactive | inactive | inactive | inactive | inactive | inactive | inactive | inactive | inactive
26 | CCOC(=O)C(C)(C)Oc1ccc(Cl)cc1 | inactive | inactive | inactive | inactive | inactive | inactive | inactive |  | inactive | inactive
27 | CC(C)(C)CC(C)(C)c1ccc(O)c(-n2nc3ccccc3n2)c1 | inactive | inactive | inactive | inactive | inactive | inactive | inactive |  | inactive | inactive
28 | CCCCCCCCCCCCCC(=O)OC(C)C | inactive | inactive | inactive | inactive | inactive | inactive | inactive | inactive | inactive | inactive
29 | CCn1cc(C(=O)O)c(=O)c2ccc(C)nc21 | inactive | inactive | inactive | inactive | inactive | inactive | inactive |  | inactive | inactive
30 | O=C(O)CCCCC1CCSS1 (configuration not stated) | inactive | inactive | inactive | inactive | inactive | inactive | inactive | inactive | inactive | inactive
31 | O=C(O)CN(CC(=O)O)CC(=O)O | inactive | inactive | inactive |  | inactive | inactive | inactive | inactive | inactive | inactive
32 | Cc1cccc2ccccc12 | inactive | inactive | inactive |  | inactive | inactive | inactive | inactive | inactive | inactive
33 | CC(=O)/C=C/C1=C(C)CCCC1(C)C | inactive | inactive | inactive |  | inactive | inactive | inactive | inactive | inactive | inactive and 61.1 µM (active)
34 | C=CC(=O)NC(C)(C)CS(=O)(=O)O | inactive | inactive | inactive |  | inactive | inactive | inactive |  | inactive | inactive
35 | COc1ccccc1O | inactive | inactive | inactive | inactive | inactive | inactive | inactive |  | inactive | inactive
36 | CCCCOC(=O)CCCCCCCCC(=O)OCCCC | inactive | inactive | inactive |  | inactive | inactive | inactive | inactive | inactive | inactive
37 | COC1=CC(=O)C[C@@H](C)[C@]12Oc1c(Cl)c(OC)cc(OC)c1C2=O | inactive | inactive | inactive | inactive | inactive | inactive | inactive |  | inactive | 4.29 µM (active) and 13.7 µM (active)
38 | CN(C)Cc1cc(CN(C)C)c(O)c(CN(C)C)c1 | inactive | inactive | inactive |  | inactive | inactive | inactive |  | inactive | inactive
39 | C=C(C)C(N)=O | inactive | inactive | inactive |  | inactive | inactive | inactive |  | inactive | inactive
40 | CN(C)C=O | inactive | inactive | inactive |  | inactive | inactive | inactive |  | inactive | inactive
41 | Cc1cccc(Nc2cc(Cl)nc(SCC(=O)O)n2)c1C | inactive | inactive | inactive | inactive | inactive | inactive | inactive |  | inactive | inactive
42 | COCCOCCOC | inactive | inactive | inactive |  | inactive | inactive | inactive | inactive | inactive | inactive
